# Experimental data as given in PubChem BioAssay AID743025 (Vanderbilt Specialized Chemistry Center, 2013).
# Unmarked numbers belong to inactive results.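 Rule for the calls: active = IC50 below 10 µM at human M5 in a calcium flux test, acting as a negative modulator; inactive = the rest.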
# Molecular target: Muscarinic acetylcholine receptor M5 (Homo sapiens) (UniProt P08912)
# Test: inhibition of ACh-evoked M5 calcium signal – cell-based, single concentration, human M5 (AID 743025)
# Conditions: CHO-K1 hM5, ACh EC80 calcium flux, Fluo-4; at 10 µM; hits give low values
# Sequence of Muscarinic acetylcholine receptor M5 (Homo sapiens) (P08912 whole entry, looked up): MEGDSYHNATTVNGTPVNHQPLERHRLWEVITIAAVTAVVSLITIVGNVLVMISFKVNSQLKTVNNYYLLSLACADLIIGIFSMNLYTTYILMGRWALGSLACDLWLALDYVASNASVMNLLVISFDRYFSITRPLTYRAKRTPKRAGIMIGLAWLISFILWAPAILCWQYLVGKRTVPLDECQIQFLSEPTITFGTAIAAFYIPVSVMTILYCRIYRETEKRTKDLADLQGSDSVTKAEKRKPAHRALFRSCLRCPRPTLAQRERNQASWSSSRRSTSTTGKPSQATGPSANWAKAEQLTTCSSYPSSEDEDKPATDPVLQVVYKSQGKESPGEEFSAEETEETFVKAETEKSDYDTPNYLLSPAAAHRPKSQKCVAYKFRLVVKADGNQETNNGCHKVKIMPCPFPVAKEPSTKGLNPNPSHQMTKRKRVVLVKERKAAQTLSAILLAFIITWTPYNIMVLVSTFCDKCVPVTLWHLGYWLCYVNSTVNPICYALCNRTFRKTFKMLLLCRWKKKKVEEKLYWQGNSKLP
row,SMILES,activity remaining [%]
1,O=C1c2ncccc2C2(c3ccccc3)NCCN12 (configuration not stated),67.2
2,O=C1c2ccccc2C2(c3ccc(Cl)cc3)NCCN12 (configuration not stated),78.7
